In PubChem BioAssay (EPA / NIEHS):
Results filed as inconclusive are left out. The source made the active and inactive calls. Rule for the calls: active = hit-call score of the fitted dose curve at least 0.9, where 1 is the maximum; inconclusive = response in the unintended direction; inactive = score below 0.9.

target: Nuclear receptor subfamily 1 group I member 2 (Homo sapiens) (UniProt O75469); experiment: ATG_PXR_TRANS: Attagene TRANS-FACTORIAL HepG2 Assay for human Pregnane X Receptor (PXR) (AID 2283008)
In short: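 HepG2 cells transiently transfected with GAL4-UAS reporter units and PXR-Gal4 chimera, exposed 24 h. Reporter mRNA quantified by RT-PCR, fluorescent labelling, HpaI digestion and capillary electrophoresis; gain of signal vs DMSO.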

Chain of Nuclear receptor subfamily 1 group I member 2 (Homo sapiens) (O75469 whole entry, looked up, the tested form may be a part): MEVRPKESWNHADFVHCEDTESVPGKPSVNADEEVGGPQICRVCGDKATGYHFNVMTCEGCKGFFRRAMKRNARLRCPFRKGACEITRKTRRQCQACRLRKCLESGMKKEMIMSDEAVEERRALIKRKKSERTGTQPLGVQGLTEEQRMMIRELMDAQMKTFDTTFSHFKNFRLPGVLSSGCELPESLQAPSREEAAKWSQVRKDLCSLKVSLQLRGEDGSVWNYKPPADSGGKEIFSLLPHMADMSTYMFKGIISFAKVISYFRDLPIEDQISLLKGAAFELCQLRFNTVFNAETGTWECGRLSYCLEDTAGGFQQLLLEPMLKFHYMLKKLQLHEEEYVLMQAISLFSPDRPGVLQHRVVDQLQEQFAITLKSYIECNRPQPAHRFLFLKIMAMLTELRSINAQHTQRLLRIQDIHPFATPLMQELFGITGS

Q: Which outcome does the source give for O=C(c1ccccc1)C(Cl)Cl here?
A: inactive

Q: For Nc1ccc(N=Nc2ccc(-c3ccc(N=Nc4c(S(=O)(=O)O)cc5cc(S(=O)(=O)O)c(N=Nc6ccccc6)c(O)c5c4N)cc3)cc2)c(N)c1, which outcome is on record?
A: inactive

Q: O=C(Cc1ccccc1)c1ccccc1 was tested. Which AC50 did it give?
A: 27.8 µM (active)

Q: With COC(=O)c1sccc1S(=O)(=O)NC(=O)Nc1nc(C)nc(OC)n1 as the compound, how does the outcome read?
A: inactive

Q: COP(=O)(OC)O/C(=C\Cl)c1cc(Cl)c(Cl)cc1Cl was tested. Which AC50 did it give?
A: 0.862 µM (active)

Q: With O=[N+]([O-])c1c(Cl)c(Cl)cc(Cl)c1Cl as the compound, how does the outcome read?
A: inactive

Q: Which AC50 does the source give for c1ccc(N=NNc2ccccc2)cc1 here?
A: 33.6 µM (active)

Q: For CCOP(=S)(OCC)SCCS(=O)(=O)CC, which AC50 is on record?
A: 7.88 µM (active)

Q: For CCCCCCCCSC(=O)Oc1cc(Cl)nnc1-c1ccccc1, which outcome is on record?
A: inactive

Q: c1cc[c]([Hg][c]2ccccc2)cc1 was tested. Which outcome did it give?
A: inactive

Q: With O=C/C=C/c1ccccc1 as the compound, how does the AC50 read?
A: 12.1 µM (active)

Q: Which AC50 does the source give for CCSC(C)CC1CC(=O)C(C(CC)=NOC/C=C/Cl)=C(O)C1 (stereo unspecified) here?
A: 7.44 µM (active)

Q: For C[C@H]1CCCC(=O)CCC/C=C/c2cc(O)cc(O)c2C(=O)O1, which AC50 is on record?
A: 0.407 µM (active)

Q: How did the outcome turn out when CCc1ccccc1C was run?
A: inactive

Q: For ClCc1ccccn1, which outcome is on record?
A: inactive

Q: Which outcome does the source give for N#CN=C(N)N here?
A: inactive

Q: For COc1ccccc1OC, which outcome is on record?
A: inactive

Q: How did the outcome turn out when COP(=O)(OC)OC was run?
A: inactive

Q: How did the AC50 turn out when O=[N+]([O-])c1ccc2c3c(cccc13)CC2 was run?
A: 2.41 µM (active)

Q: CCC(C)c1cccc(C(C)CC)c1O (stereo unspecified) was tested. Which AC50 did it give?
A: 4.53 µM (active)

target: human Retinoic Acid Receptor gamma (RARg), RARG (gene 5916) (UniProt P13631); experiment: ATG_RARg_TRANS: Attagene TRANS-FACTORIAL HepG2 Assay for human Retinoic Acid Receptor gamma (RARg) (AID 2283009)
In short: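 Transient transfection of HepG2 with multi-reporter constructs, then 24 h chemical treatment. Total RNA isolated, reverse-transcribed, PCR-amplified, fluorescently labelled and resolved by capillary electrophoresis; activity scored as mRNA induction versus DMSO.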

Chain of human Retinoic Acid Receptor gamma (RARg), RARG (gene 5916) (P13631 whole entry, looked up): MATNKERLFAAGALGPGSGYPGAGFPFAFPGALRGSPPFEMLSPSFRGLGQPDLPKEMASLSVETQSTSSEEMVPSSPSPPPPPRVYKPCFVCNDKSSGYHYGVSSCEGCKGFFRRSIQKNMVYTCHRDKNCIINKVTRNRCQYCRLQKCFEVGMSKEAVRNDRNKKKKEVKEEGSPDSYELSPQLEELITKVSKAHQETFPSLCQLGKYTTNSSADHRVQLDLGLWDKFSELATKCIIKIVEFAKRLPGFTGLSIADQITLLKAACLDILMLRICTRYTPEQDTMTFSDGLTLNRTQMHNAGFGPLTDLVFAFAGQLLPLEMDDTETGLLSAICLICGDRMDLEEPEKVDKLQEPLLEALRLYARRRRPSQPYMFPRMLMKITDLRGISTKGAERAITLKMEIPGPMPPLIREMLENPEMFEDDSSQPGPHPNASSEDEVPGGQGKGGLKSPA

Q: For O=C(c1ccccc1)C(Cl)Cl, which outcome is on record?
A: inactive

Q: With O=C(Cc1ccccc1)c1ccccc1 as the compound, how does the outcome read?
A: inactive

Q: N#CCCO was tested. Which outcome did it give?
A: inactive

Q: With O=C1C(Cl)=C(Cl)C(=O)c2ccccc21 as the compound, how does the outcome read?
A: inactive

Q: For O=[N+]([O-])c1c(Cl)c(Cl)cc(Cl)c1Cl, which outcome is on record?
A: inactive

Q: Which outcome does the source give for c1ccc(N=NNc2ccccc2)cc1 here?
A: inactive

Q: Cn1sc(Cl)cc1=O was tested. Which outcome did it give?
A: inactive

Q: For CCSC(C)CC1CC(=O)C(C(CC)=NOC/C=C/Cl)=C(O)C1 (stereo unspecified), which outcome is on record?
A: inactive

Q: Which outcome does the source give for O=[N+]([O-])c1ccc2c3c(cccc13)CC2 here?
A: inactive

Q: How did the outcome turn out when CCC(C)c1cccc(C(C)CC)c1O (stereo unspecified) was run?
A: inactive

target: human RAR-related Orphan Receptor beta (RORb), RORB (gene 6096) (UniProt Q92753); experiment: ATG_RORb_TRANS: Attagene TRANS-FACTORIAL HepG2 Assay for human RAR-related Orphan Receptor beta (RORb) (AID 2283010)
In short: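 Readout is reporter-gene mRNA induction, detected as fluorescence after RT-PCR and capillary electrophoresis, fitted for gain of signal against DMSO controls. Transiently transfected HepG2 liver cells carrying GAL4-UAS reporter constructs were treated for 24 hours.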

Chain of human RAR-related Orphan Receptor beta (RORb), RORB (gene 6096) (Q92753 whole entry, looked up, the tested form may be a part): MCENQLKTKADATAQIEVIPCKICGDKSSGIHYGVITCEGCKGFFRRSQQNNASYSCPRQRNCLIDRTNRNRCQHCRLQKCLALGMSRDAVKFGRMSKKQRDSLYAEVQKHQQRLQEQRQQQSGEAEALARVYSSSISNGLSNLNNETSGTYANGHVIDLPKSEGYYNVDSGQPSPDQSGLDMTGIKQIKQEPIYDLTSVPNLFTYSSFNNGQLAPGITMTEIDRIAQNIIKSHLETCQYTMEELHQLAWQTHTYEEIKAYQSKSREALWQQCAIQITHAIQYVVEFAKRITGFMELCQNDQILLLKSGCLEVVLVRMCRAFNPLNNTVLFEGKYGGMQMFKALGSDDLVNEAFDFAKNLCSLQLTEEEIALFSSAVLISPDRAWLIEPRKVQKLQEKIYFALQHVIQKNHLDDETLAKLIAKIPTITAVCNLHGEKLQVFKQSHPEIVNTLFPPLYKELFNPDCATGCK

Q: Which outcome does the source give for COc1ccc(C=O)cc1 here?
A: inactive

Q: How did the outcome turn out when O=C(c1ccccc1)C(Cl)Cl was run?
A: inactive

Q: O=C(CCl)CCl was tested. Which outcome did it give?
A: inactive

Q: How did the outcome turn out when N#CCCO was run?
A: inactive

Q: How did the outcome turn out when COc1ccc(C=O)cc1OC was run?
A: inactive

Q: For C[C@H]1O[C@@H](O[C@H]2[C@@H](O)C[C@H](O[C@H]3[C@@H](O)C[C@H](O[C@H]4CC[C@@]5(C)[C@H](CC[C@@H]6[C@@H]5CC[C@]5(C)[C@@H](C7=CC(=O)OC7)CC[C@]65O)C4)O[C@@H]3C)O[C@@H]2C)C[C@H](O)[C@@H]1O, which outcome is on record?
A: inactive

Q: How did the outcome turn out when O=C1C(Cl)=C(Cl)C(=O)c2ccccc21 was run?
A: inactive

Q: For CN(CCCC(=O)c1cccnc1)N=O, which outcome is on record?
A: inactive

Q: How did the outcome turn out when c1cc[c]([Hg][c]2ccccc2)cc1 was run?
A: inactive

Q: O=C/C=C/c1ccccc1 was tested. Which outcome did it give?
A: inactive

Q: With COS(=O)(=O)c1ccc(C)cc1 as the compound, how does the outcome read?
A: inactive

Q: How did the outcome turn out when ClCc1ccccn1 was run?
A: inactive

Q: With COc1ccccc1OC as the compound, how does the outcome read?
A: inactive

Q: With COP(=O)(OC)OC as the compound, how does the outcome read?
A: inactive

Q: How did the outcome turn out when CCC(=O)c1ccccc1 was run?
A: inactive
